Laboratory results reported in PubChem BioAssay (NCATS).
“And” between values parts separate entries of the source, which are not always exact repeats. Equal values may be shown once. Records with an inconclusive call do not appear. Where a call stands in place of a potency, no number is given. A structure can be active in one record and inactive in another. The source made the active and inactive calls. The call rests on the fitted dose curve; in most records, active means well fitted inhibition curve with a large enough effect; inconclusive means small, poorly fitted or top-dose-only effect; inactive means flat fitted curve, though single readings scatter. Where a SMILES comes first, the peptide text is derived from it. The star is where a group is joined. PhAc = O=C(Cc1ccccc1)*

Key:
[1] = molecular target: Glutathione peroxidase 1 (Homo sapiens) (UniProt P07203); experiment: Primary qHTS Assay for Inhibitors of Recombinant Selenoprotein Glutathione Peroxidase 1 (GPX1) (AID 1845191); settings: recombinant GPX1, GR-coupled NADPH fluorescence, 15 min; series mostly up to 27.7 µM; further: nearly all actives have a fitted effect of over 65% in size
Glutathione peroxidase 1 (Homo sapiens), sequence (P07203 whole entry, looked up): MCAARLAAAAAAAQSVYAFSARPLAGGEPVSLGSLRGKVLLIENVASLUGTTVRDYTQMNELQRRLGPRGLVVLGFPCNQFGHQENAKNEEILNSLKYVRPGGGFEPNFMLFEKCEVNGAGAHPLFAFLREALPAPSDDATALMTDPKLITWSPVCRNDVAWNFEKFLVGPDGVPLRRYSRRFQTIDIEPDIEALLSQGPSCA
How it was run: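 GR-coupled readout: NADPH consumption tracked by fluorescence, ex 340/em 450 nm, at t=0 and after 15 min at RT. Final mix 10 nM GPX1, 1 mM GSH, 0.5 mM CHP, 0.5 mM NADPH, 100 nM GR, 0.01% BSA, following 30 min enzyme–compound preincubation.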

[2] = molecular target: Phospholipid hydroperoxide glutathione peroxidase GPX4 (Homo sapiens) (UniProt P36969); experiment: Primary qHTS Assay for Inhibitors of Recombinant Selenoprotein Glutathione Peroxidase 4 (GPX4) (AID 1845192); settings: recombinant GPX4, GR-coupled NADPH fluorescence, 15 min; series mostly up to 27.8 µM; further: nearly all actives have a fitted effect of over 65% in size; further: potency means the concentration at half of the fitted maximal effect
Phospholipid hydroperoxide glutathione peroxidase GPX4 (Homo sapiens), sequence (P36969 whole entry, looked up): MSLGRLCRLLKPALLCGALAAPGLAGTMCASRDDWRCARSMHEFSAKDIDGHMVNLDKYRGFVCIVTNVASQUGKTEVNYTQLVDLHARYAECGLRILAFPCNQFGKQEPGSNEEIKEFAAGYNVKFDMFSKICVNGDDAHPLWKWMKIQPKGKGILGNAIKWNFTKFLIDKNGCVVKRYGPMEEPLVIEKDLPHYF
How it was run: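 Steps: GPX4 plus compound, 30 min RT; add GR/GSH/NADPH master mix; start with cumene hydroperoxide; read 340/450 nm fluorescence at 0 and 15 min. Finals were 200 nM GPX4, 1 mM GSH, 0.5 mM CHP, 0.5 mM NADPH, 100 nM GR.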

[3] = molecular target: Luciferin 4-monooxygenase (Photinus pyralis) (UniProt P08659); experiment: Primary firefly luciferase (FLuc) qHTS assay for identification of artifact compounds. (AID 1845220); settings: purified firefly luciferase, luminescence, 5 min; series mostly up to 54.1 µM; further: nearly all actives have a fitted effect of over 60% in size
How it was run: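 Titrated compounds were incubated 15 min at RT, protected from light, with luciferin and ATP at 10 uM; reaction started with 10 nM FLuc, luminescence imaged at 5 min, and concentration-response fitted by Hill equation.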

Compound	Potency [1]	Potency [2]	Potency [3]	outcome [3]	activity change, negative = inhibition [3]
C=C1C2CCC3C(CCC4[C@@]3(C)CCC[C@@]4(C)C(=O)O)(C2)[C@@H]1OC(=O)/C(C)=C\C (some centres undefined)	inactive	inactive	inactive		
CC1C(O)C(O)C2C(C(=O)OCCc3ccc(O)cc3)=COC(O[C@@H]3O[C@H](CO)[C@@H](O)[C@H](O)[C@H]3O)C12 (some centres undefined)	inactive	inactive	inactive		
CC(O)C1NC(=O)C2CCCN2C1=O (centres undefined)	inactive	inactive	inactive		
Cc1ccccc1NC(=O)Nc1ccc(CN2C(=O)N([C@@H](CC(C)C)C(=O)N[C@@H](CC(=O)O)c3ccccc3)C(=O)C2(C)C)cc1	inactive	inactive	inactive		
COC(=O)[C@H](Cc1cccc(C(=N)N)c1)[C@@H](C)NC(=O)c1ccc(-c2cc[n+]([O-])cc2)cc1	inactive	inactive	inactive		
CCOC(=O)CNC(=O)[C@@H]1CCCN1C(=O)Cc1ccccc1 (PhAc-Pro-Gly-OEt)	inactive	inactive	inactive		
CCCN(CCN1CCN(c2ccccc2OC)CC1)C1CCc2ncsc2C1 (centres undefined)	inactive	inactive	inactive		
Cc1nnc(-c2sc(NC(=O)[C@H](C(C)C)n3c(=O)[nH]c4ccccc4c3=O)nc2C)o1	inactive	inactive	inactive		
C[C@@H]1C(=O)O[C@H](C)[C@H]1C[C@@H](O)[C@](C)(O)[C@H]1CC[C@@]2(O)C3=CC(=O)[C@@H]4C[C@@H](O)[C@@H](O)C[C@]4(C)C3CC[C@]12C (some centres undefined)	inactive	inactive	inactive		
COC(=O)C1=CO[C@@H](O[C@@H]2O[C@H](CO)[C@@H](O)[C@H](O)[C@H]2O)[C@H]2[C@@H]1C=C[C@]21C=C([C@H](C)OC(=O)/C=C/c2ccc(O[C@@H]3O[C@H](CO)[C@@H](O)[C@H](O)[C@H]3O)cc2)C(=O)O1	inactive	inactive	inactive		
CC(C)=CCC(O)[C@](C)(O)C1[C@H](O)C[C@@]2(C)C3CC=C4C(C[C@H](O)[C@@H](O[C@@H]5O[C@H](CO)[C@@H](O)[C@H](O)[C@H]5O)C4(C)C)[C@]3(C)C(=O)C[C@]12C (some centres undefined)	inactive	inactive	inactive		
CC1CC(=O)[C@]2(O)C(C(=O)OCCc3ccc(O)c(O)c3)=CO[C@@H](O[C@@H]3O[C@H](CO)[C@@H](O)[C@H](O)[C@H]3O)[C@H]12 (some centres undefined)	inactive	inactive	inactive		
CC(=O)OCC1OC(O[C@H]2CC[C@]34C[C@]35CC(O)[C@]3(C)[C@@H]([C@H](C)CC/C=C(\C)C(=O)O)C(O)C[C@@]3(C)C5CC[C@H]4C2(C)C)C(O)C(O)C1OC1OCC(O)C(O)C1O (some centres undefined)	inactive	inactive		inactive [at 11.6 µM]	
CC(C)C1C(OC(=O)/C=C/c2ccccc2)CC2(C)OC2CCC2(C)OC2C1O (centres undefined)	inactive	inactive	inactive		
C[C@@H]1O[C@@H](O[C@H]2[C@@H]3C=CO[C@@H](O[C@@H]4O[C@H](CO)[C@@H](O)[C@H](O)[C@H]4O)[C@@H]3[C@@]3(CO)O[C@@H]23)[C@H](O)[C@H](OC(=O)/C=C/c2ccc(O)c(O)c2)[C@H]1O	inactive	inactive	inactive		
CC(NC(=O)CC(=O)O)C(=O)Nc1ccccc1C(N)=O (centres undefined)	inactive	inactive	inactive		
CC(CCO)CCC1C2(C)CCCC(C)(C)C2CC[C@@]1(C)O (some centres undefined)	inactive	inactive	inactive		
COc1cc(/C=C/C(=O)O[C@@H]2C[C@@](O)(C(=O)O)C[C@@H](O)[C@@H]2O)ccc1O	inactive	inactive	inactive		
Cc1cc(-n2c(=O)[nH]c(=O)n(C)c2=O)ccc1Oc1ccc(SC(F)(F)F)cc1	inactive	inactive and 15.8 µM (active)	inactive		
CC(=O)OC1C(C)C2C(OC3OC(CO)C(O)C(O)C3O)OC=C(C(=O)O)C2C1OC(=O)c1ccccc1 (centres undefined)	inactive	inactive	inactive		
C=C(CCO)C(=O)OCC1OCC(OC(=O)C(=C)CCO[C@@H]2O[C@H](CO)[C@@H](O)[C@H](O)[C@H]2O)C(O)C1O (some centres undefined)	inactive	inactive	inactive		
C=C1[C@@H]2CC[C@@]3(C)[C@H](c4ccoc4)OC(=O)C[C@]13O[C@H]1CC(=O)C(C)(C)[C@H](C(O)C(=O)OC)[C@]12C (some centres undefined)	inactive	inactive	inactive		
O=C(O[C@H]1[C@H](Oc2ccc(O)cc2CO)O[C@H](CO)[C@@H](O)[C@@H]1O)c1ccccc1	inactive	inactive	inactive		
COc1ccc(/C=C/C(=O)O[C@@H]2[C@@H](OC(C)=O)[C@@H](OC(C)=O)[C@H](O[C@H]3[C@@H]4C=CO[C@@H](O[C@@H]5O[C@H](CO)[C@@H](O)[C@H](O)[C@H]5O)[C@@H]4[C@@]4(CO)O[C@@H]34)O[C@H]2C)cc1	inactive	inactive	inactive		

Compound	Potency [1]	Potency [2]	Potency [3]	outcome [3]	activity change, negative = inhibition [3]
C[C@@H]1O[C@@H](OC2C(CO)OC(OCC3OC(OC(=O)[C@]45CCC(C)(C)CC4C4=CCC6[C@@]7(C)CC[C@@H](O)[C@](C)(C(=O)O)C7CC[C@@]6(C)[C@]4(C)CC5)C(O)C(O)C3O)C(O)C2O)[C@H](O)[C@H](O)[C@H]1O (some centres undefined)	inactive	inactive			-1.59% [at 11.6 µM] (inactive)
CC1=C(CO)CC(C(C)C2CCC3C4CC=C5CC(OC6OC(COC7OC(CO)C(O)C(O)C7O)C(O)C(O)C6O)CC(O)C5(C)C4CCC23C)OC1=O (centres undefined)	inactive	inactive	inactive		
C/C(=C\C(=O)C[C@@]12C(=O)O[C@]3(C)CC[C@H]1C[C@H]23)C(N)=O	inactive	inactive	inactive		
CC/C=C\CC1C(CC(=O)O)CCC1OC1OC(CO)C(O)C(O)C1O (centres undefined)	inactive	inactive	inactive		
Cc1ncc(Cl)cc1NCc1ccc(C(=O)NC(CC2CCCC2)C(=O)NC2CC2)s1 (centres undefined)	inactive	inactive	inactive		
CC(=O)O[C@@H]1C=C2[C@H](CC[C@@]3(C)[C@@]2(O)CC[C@H]2Cc4c([nH]c5ccccc45)[C@@]23C)O[C@@H]1C(C)(C)O	inactive	inactive	inactive		
CC1CCC2(C(=O)O)CCC3(C)C(=CCC4C5(C)C[C@@H](O)[C@@H](O)C(C)(CO)C5CCC43C)C2C1(C)O (some centres undefined)	inactive	inactive	inactive		
COC(=O)C1=CO[C@@H](O[C@@H]2O[C@H](CO)[C@@H](O)[C@H](O)[C@H]2O)[C@@H]2[C@@H](CO)[C@@H](O)C(O)[C@H]12 (some centres undefined)	inactive	inactive	inactive		
COC(=O)C1=COC(OC2OC(CO)C(O)C(O)C2O)C2C(C)C(OC(C)=O)C(OC(=O)c3ccccc3)C12 (centres undefined)	inactive	inactive	inactive		
CC1(C)CC[C@]2(C(=O)O)CC[C@]3(C)C(=CCC4[C@@]5(C)CC[C@H](O[C@@H]6O[C@H](C(=O)O)[C@@H](O)[C@H](O)[C@H]6O)C(C)(C)C5CC[C@]43C)C2C1 (some centres undefined)	inactive	inactive	inactive		
Cc1cn(C[C@H](N)C(=O)O)c(=O)n(Cc2ccsc2C(=O)O)c1=O	inactive	inactive	inactive		
OC[C@@]1(O)CO[C@H](OC[C@H]2O[C@@H](OCCc3ccccc3)[C@H](O)[C@@H](O)[C@@H]2O)[C@@H]1O	inactive	inactive	inactive		
CCC(C)/C=C(C)/C=C/C1=CC2=C(Cl)C(=O)C(C)(OC(C)=O)C(=O)C2=CN1C(CC(=O)O)C(=O)O (centres undefined)	inactive	inactive	inactive		
C=C1CCC2C(C)(C)CC(O)CC2(C)C1CCC(C)CC(=O)O (centres undefined)	inactive	inactive	inactive		
CC1(C)CC2C3=CCC4[C@@]5(C)CC[C@H](OC6OCC(O)C(OC7OC(CO)C(O)C(O)C7O)C6O)C(C)(C)C5CC[C@@]4(C)[C@]3(C)C[C@H](O)[C@@]2(CO)[C@H](OC(=O)c2ccccc2)C1 (some centres undefined)	inactive	inactive			-8.37% [at 11.6 µM] (inactive)
C[C@@H]1O[C@@H](O[C@H]2[C@H](OC(=O)[C@]34CCC(C)(C)C[C@H]3C3=CCC5[C@@]6(C)C[C@@H](O)[C@@H](O)[C@@](C)(CO)C6[C@H](O)C[C@@]5(C)[C@]3(C)CC4)OC[C@H](O)[C@@H]2O)[C@H](O)[C@H](O)[C@H]1O[C@@H]1OC[C@@H](O)[C@H](O[C@H]2O[C@H](C)[C@@H](O)[C@H](O)[C@@H]2O)[C@H]1O (some centres undefined)	inactive	inactive		inactive [at 11.6 µM]	
Fc1ccc(-c2c3cccc(C(F)(F)F)c3nn2Cc2ccc(F)cc2Cl)cc1	inactive	inactive	inactive		
COc1cc(Nc2nc3ccccc3nc2NS(=O)(=O)c2cccc(NC(=O)c3ccc(C)c(OC)c3)c2)cc(OC)c1	inactive	inactive	inactive		
C[C@]12CCC[C@](C)(C(=O)O)C1[C@@H](O)[C@@H](O)C13CC(CCC12)C(CO)(O[C@@H]1O[C@H](CO)[C@@H](O)[C@H](O)[C@H]1O)C3 (some centres undefined)	inactive	inactive	inactive		
COc1ccc(-n2[nH]c3c(cnc4ccccc43)c2=O)cc1	inactive	inactive	inactive		
CC(C)=CCC[C@](C)(O[C@@H]1O[C@H](CO[C@@H]2O[C@@H](CO)[C@H](O)[C@H]2O)[C@@H](O)[C@H](O)[C@H]1O)[C@H]1CC[C@]2(C)[C@@H]1[C@H](O)C[C@@H]1[C@@]3(C)CC[C@H](O[C@@H]4O[C@H](CO)[C@@H](O)[C@H](O)[C@H]4O[C@@H]4O[C@H](CO)[C@@H](O)[C@H](O)[C@H]4O)C(C)(C)[C@@H]3CC[C@]12C	inactive	inactive	inactive		
COc1cc(/C=C/C(=O)O)ccc1O[C@@H]1O[C@H](CO)[C@@H](O)[C@H](O)[C@H]1O[C@@H]1OC[C@](O)(CO)[C@H]1O	inactive	inactive	inactive		
Nc1ncnc2c1C(=O)N(c1ccc(C3CCC(CC(=O)O)CC3)cc1)CCO2 (centres undefined)	inactive	inactive	inactive		
CC1(C(=O)O)CC[C@]2(C(=O)OC3OC(CO)C(O)C(O)C3O)CC[C@]3(C)C(=CCC4[C@@]5(C)CC[C@H](OC6OCC(O)C(O)C6OC6OC(CO)C(O)C(O)C6O)C(C)(C)C5CC[C@]43C)C2C1 (some centres undefined)	inactive	inactive			0.425% [at 11.6 µM] (inactive)
